# Laboratory results taken from PubChem BioAssay (EPA / NIEHS).
# Where “and” joins values, the source holds several entries; their conditions need not be identical. Identical values can stand only once. Records with an inconclusive call do not appear. More than one record can exist for a structure, and the calls need not agree. Calls of active or inactive are those of the source. The calls were made as follows: active = hit-call score of the fitted dose curve at least 0.9, where 1 is the maximum; inconclusive = response in the unintended direction; inactive = score below 0.9.
# Legend:
# [1] = biological target: human Serotonin, 5-Hydroxytryptamine Receptor 2A (5HT2A), HTR2A (gene 3356) (UniProt P28223); test: NVS_GPCR_h5HT2A: NovaScreen (NVS) G Protein-Coupled Receptor Assay for human Serotonin, 5-Hydroxytryptamine Receptor 2A (5HT2A) (AID 2283249)
# Outline: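 Radioligand displacement on human cortex tissue extract, counted by filtration and scintillation 1.5 h post-dosing. Initial single-concentration screen at 25 uM in duplicate, concentration series in follow-up; DMSO as baseline.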
# [2] = biological target: human Serotonin, 5-Hydroxytryptamine Receptor 7 (5HT7), HTR7 (gene 3363) (UniProt P34969); test: NVS_GPCR_h5HT7: NovaScreen (NVS) G Protein-Coupled Receptor Assay for human Serotonin, 5-Hydroxytryptamine Receptor 7 (5HT7) (AID 2283255);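 also: hits reduce specific radioligand binding relative to DMSO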
# Experimental: (§1) NVS_GPCR_h5HT7 is a biochemical, single-readout assay that uses extracted gene-proteins from CHO in a cell-free assay. Measurements were taken 1 hour after chemical dosing in a 96-well plate.NVS_GPCR_h5HT7 is one of one assay component(s) measured or calculated from the NVS_GPCR_h5HT7 assay. It is designed to make measurements of radioligand binding, a form of binding reporter, as detected with scintillation counting signals by Filter-based radiodetection technology.Data from the assay component NVS_GPCR_h5HT7 was analyzed into 1 assay endpoint. This assay endpoint, NVS_GPCR_h5HT7, was analyzed in the positive analysis fitting direction relative to DMSO as the negative control and baseline of activity. Using a type of binding reporter, loss-of-signal activity can be used to understand changes in the binding as they relate to the gene HTR7. Furthermore, this assay endpoint can be referred to as a primary readout, because the performed assay has only produced 1 assay endpoint. To generalize the intended target to other relatable targets, this assay endpoint is annotated to the gpcr intended target family, where the subfamily is rhodopsin-like receptor.
# (§2) Binding assays used specific radioligands (tritiated, iodinated) with non-radioactive competitive displacement ligands in agonist or antagonist protocols (as indicated) and various reference compounds and inhibitors to titrate specific binding to receptors and transporters. Most enzyme assays (CYPs, kinases, phosphatases, proteases, HDACs) used recombinant protein and specific substrates (fluorescence mostly, some colorimetric and radioactive) and inhibitors, followed by a biochemical separation of substrate and product. All assays for the biochemical HTS were initially run in duplicate at a single concentration (10 uM for CYP450 assays and 25 uM for all others). […] Each assay was run with positive and negative controls, and concurrent controls on every plate. The follow-up (secondary) screen tested active chemical-pairs in concentration series, as well as a few additional assays not tested in the primary screen, some selected negative inactives, and several cases re-run in the concentration series for confirmatory purposes.
# [3] = biological target: human Serotonin, 5-Hydroxytryptamine Receptor 5A (5HT5A), HTR5A (gene 3361) (UniProt P47898); test: NVS_GPCR_h5HT5A: NovaScreen (NVS) G Protein-Coupled Receptor Assay for human Serotonin, 5-Hydroxytryptamine Receptor 5A (5HT5A) (AID 2283251)
# Experimental: as §1, with “NVS_GPCR_h5HT5A” for “NVS_GPCR_h5HT7”, “HEK293” for “CHO”, “plate.NVS_GPCR_h5HT5A” for “plate.NVS_GPCR_h5HT7”, “NVS_GPCR_h5HT5A,” for “NVS_GPCR_h5HT7,”, “HTR5A.” for “HTR7.”
# as §2
# [4] = biological target: human Adenosine A1 Receptor (AdoRA1), ADORA1 (gene 134) (UniProt P30542); test: NVS_GPCR_hAdoRA1: NovaScreen (NVS) G Protein-Coupled Receptor Assay for human Adenosine A1 Receptor (AdoRA1) (AID 2283254)
# Outline: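 Membranes from human cortical tissue were incubated with radioligand and test chemical for 1 hour, then filtered and counted. Activity was taken as signal loss relative to DMSO, screened at 25 uM in duplicate before concentration-response follow-up.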
# [5] = biological target: human Adenosine A2a Receptor (AdoRA2a), ADORA2A (gene 135) (UniProt P29274); test: NVS_GPCR_hAdoRA2a: NovaScreen (NVS) G Protein-Coupled Receptor Assay for human Adenosine A2a Receptor (AdoRA2a) (AID 2283256)
# Outline: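 HEK293-derived receptor preparation, radioligand displacement, 1.5 h, filtration + scintillation read. Loss of bound signal scored vs DMSO. Single-point 25 uM in duplicate first, then concentration-response for actives.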
# [6] = biological target: human Serotonin, 5-Hydroxytryptamine Receptor 6 (5HT6), HTR6 (gene 3362) (UniProt P50406); test: NVS_GPCR_h5HT6: NovaScreen (NVS) G Protein-Coupled Receptor Assay for human Serotonin, 5-Hydroxytryptamine Receptor 6 (5HT6) (AID 2283253)
# Outline: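 Filter scintillation counting of radioligand displacement from HEK293-expressed 5HT6, 1 hour post-dose, with loss of signal relative to DMSO. Single 25 uM duplicates first, with concentration series for confirmation.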
# [7] = biological target: human Adrenergic, Beta 1 Receptor (Adrb1), ADRB1 (gene 153) (UniProt P08588); test: NVS_GPCR_hAdrb1: NovaScreen (NVS) G Protein-Coupled Receptor Assay for human Adrenergic, Beta 1 Receptor (Adrb1) (AID 2283258)
# Outline: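 Membranes/protein extracted from human neuroepithelioma cells, radioligand competition binding read by filtration and scintillation 2 h post-dose. Single 25 uM duplicate screen, then concentration-response follow-up; DMSO as negative control.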
# [8] = biological target: guinea pig Opioid, Kappa 1 Receptor (OpiateK), OPRK1 (gene 100135587) (UniProt P41144); test: NVS_GPCR_gOpiateK: NovaScreen (NVS) G Protein-Coupled Receptor Assay for guinea pig Opioid, Kappa 1 Receptor (OpiateK) (AID 2283252);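 also: active means reduced radioligand binding relative to DMSO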
# Outline: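 Radioligand binding to kappa opioid receptor in guinea pig cerebellar membranes, read by filtration and scintillation at 2 h. Compounds first tested in duplicate at 25 uM, then actives in concentration series; signal loss fitted against DMSO.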
# [9] = biological target: human Adrenergic, Alpha 2A Receptor (Adra2A), ADRA2A (gene 150) (UniProt P08913); test: NVS_GPCR_hAdra2A: NovaScreen (NVS) G Protein-Coupled Receptor Assay for human Adrenergic, Alpha 2A Receptor (Adra2A) (AID 2283257)
# Experimental: as §1, with “NVS_GPCR_hAdra2A” for “NVS_GPCR_h5HT7”, “HT29” for “CHO”, “48-well plate.NVS_GPCR_hAdra2A” for “96-well plate.NVS_GPCR_h5HT7”, “NVS_GPCR_hAdra2A,” for “NVS_GPCR_h5HT7,”, “ADRA2A.” for “HTR7.”
# as §2, with “The follow-up (secondary) screen tested active chemical-pairs in concentration series, as well as a few additional assays not tested in the primary screen, some selected negative inactives, and several cases re-run in the concentration series for confirmatory purposes.” left out
# [10] = system: guinea pig Muscarinic, Peripheral (Mperiperal) Receptor, Non-selective Binding, gene 100379235; test: NVS_GPCR_gMPeripheral_NonSelective: NovaScreen (NVS) G Protein-Coupled Receptor Assay for guinea pig Muscarinic, Peripheral (Mperiperal) Receptor, Non-selective Binding (AID 2283250)
# Outline: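 Screened in duplicate at 25 uM, hits retested in concentration series to 50 uM max, using bladder membrane radioligand displacement from guinea pig. Filtration and scintillation counting 1 h post-dose, fitted relative to DMSO.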
# Sequence of human Adenosine A2a Receptor (AdoRA2a), ADORA2A (gene 135) (P29274 whole entry, looked up): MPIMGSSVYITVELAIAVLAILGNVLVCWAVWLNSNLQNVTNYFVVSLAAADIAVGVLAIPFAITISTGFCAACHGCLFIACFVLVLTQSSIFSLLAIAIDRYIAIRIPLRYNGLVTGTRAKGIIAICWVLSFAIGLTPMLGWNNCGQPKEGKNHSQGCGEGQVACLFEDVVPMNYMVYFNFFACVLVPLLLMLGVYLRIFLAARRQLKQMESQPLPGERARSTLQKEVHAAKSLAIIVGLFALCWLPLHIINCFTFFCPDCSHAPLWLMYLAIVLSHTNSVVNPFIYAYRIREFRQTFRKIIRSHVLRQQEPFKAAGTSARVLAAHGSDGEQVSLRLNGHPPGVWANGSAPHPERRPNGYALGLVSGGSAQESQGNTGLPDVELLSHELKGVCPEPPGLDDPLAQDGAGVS
# Sequence of guinea pig Opioid, Kappa 1 Receptor (OpiateK), OPRK1 (gene 100135587) (P41144 whole entry, looked up): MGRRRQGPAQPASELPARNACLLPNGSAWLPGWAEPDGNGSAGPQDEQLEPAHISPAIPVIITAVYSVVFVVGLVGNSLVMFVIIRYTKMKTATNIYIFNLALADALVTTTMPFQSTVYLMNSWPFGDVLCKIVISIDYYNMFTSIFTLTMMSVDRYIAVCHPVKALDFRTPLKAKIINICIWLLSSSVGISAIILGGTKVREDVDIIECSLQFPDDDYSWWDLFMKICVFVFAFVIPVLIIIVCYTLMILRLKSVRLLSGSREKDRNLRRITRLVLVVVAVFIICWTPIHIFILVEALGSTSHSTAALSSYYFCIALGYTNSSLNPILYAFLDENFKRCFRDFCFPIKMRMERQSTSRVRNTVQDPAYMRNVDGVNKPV
# Sequence of human Adrenergic, Alpha 2A Receptor (Adra2A), ADRA2A (gene 150) (P08913 whole entry, looked up): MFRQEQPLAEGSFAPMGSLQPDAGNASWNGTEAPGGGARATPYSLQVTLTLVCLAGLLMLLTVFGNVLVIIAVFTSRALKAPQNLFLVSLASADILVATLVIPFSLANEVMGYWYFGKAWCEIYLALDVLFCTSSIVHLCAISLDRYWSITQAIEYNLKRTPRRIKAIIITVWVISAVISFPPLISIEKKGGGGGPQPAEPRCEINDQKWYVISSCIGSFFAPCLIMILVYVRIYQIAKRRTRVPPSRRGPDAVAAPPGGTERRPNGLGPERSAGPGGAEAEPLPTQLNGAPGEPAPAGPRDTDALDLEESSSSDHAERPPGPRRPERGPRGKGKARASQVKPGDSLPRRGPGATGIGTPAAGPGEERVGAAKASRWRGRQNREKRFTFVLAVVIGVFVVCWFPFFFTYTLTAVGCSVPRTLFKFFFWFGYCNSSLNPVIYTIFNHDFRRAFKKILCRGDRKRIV
# Sequence of human Serotonin, 5-Hydroxytryptamine Receptor 7 (5HT7), HTR7 (gene 3363) (P34969 whole entry, looked up): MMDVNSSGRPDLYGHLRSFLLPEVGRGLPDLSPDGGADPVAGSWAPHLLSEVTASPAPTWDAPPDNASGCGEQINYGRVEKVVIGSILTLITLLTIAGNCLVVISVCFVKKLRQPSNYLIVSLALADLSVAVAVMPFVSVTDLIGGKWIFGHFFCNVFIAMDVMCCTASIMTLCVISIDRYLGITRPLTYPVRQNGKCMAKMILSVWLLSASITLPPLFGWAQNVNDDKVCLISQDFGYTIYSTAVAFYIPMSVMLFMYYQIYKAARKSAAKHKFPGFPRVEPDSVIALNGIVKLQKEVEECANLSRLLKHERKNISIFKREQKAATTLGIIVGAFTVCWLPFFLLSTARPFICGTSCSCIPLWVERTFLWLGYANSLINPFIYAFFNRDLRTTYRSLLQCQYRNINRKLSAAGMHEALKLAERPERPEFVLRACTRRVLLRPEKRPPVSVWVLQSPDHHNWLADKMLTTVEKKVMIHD
# Sequence of human Serotonin, 5-Hydroxytryptamine Receptor 5A (5HT5A), HTR5A (gene 3361) (P47898 whole entry, looked up): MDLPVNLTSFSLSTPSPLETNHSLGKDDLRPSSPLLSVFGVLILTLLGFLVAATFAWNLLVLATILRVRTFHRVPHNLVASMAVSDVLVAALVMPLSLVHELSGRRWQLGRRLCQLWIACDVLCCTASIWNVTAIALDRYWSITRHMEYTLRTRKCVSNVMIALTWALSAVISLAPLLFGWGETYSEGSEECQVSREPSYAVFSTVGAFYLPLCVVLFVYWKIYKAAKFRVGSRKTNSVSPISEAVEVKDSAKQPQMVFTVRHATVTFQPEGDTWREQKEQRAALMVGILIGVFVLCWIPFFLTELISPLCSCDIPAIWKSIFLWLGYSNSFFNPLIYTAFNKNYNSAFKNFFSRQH
# Sequence of human Adenosine A1 Receptor (AdoRA1), ADORA1 (gene 134) (P30542 whole entry, looked up): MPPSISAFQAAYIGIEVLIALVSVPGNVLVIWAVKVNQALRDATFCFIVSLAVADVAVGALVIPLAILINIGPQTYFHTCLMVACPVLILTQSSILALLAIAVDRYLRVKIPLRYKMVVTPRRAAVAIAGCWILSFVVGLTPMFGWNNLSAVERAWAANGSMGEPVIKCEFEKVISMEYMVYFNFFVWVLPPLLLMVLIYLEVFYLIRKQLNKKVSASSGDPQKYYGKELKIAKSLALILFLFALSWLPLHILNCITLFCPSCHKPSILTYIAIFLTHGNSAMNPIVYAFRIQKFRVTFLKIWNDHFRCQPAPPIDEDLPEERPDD
# Sequence of human Serotonin, 5-Hydroxytryptamine Receptor 2A (5HT2A), HTR2A (gene 3356) (P28223 whole entry, looked up): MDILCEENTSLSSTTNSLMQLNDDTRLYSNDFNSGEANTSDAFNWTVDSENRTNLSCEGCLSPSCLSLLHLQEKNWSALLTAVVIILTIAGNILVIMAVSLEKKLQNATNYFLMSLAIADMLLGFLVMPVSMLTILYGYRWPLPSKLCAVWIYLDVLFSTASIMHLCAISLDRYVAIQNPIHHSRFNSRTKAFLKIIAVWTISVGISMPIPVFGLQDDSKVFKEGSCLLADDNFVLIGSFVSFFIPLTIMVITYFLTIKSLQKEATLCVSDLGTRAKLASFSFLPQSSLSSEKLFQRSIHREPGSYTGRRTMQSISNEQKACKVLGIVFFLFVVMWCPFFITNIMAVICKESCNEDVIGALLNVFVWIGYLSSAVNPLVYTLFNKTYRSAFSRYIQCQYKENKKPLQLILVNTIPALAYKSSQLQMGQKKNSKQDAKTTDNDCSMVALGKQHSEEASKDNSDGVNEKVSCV
# Sequence of human Serotonin, 5-Hydroxytryptamine Receptor 6 (5HT6), HTR6 (gene 3362) (P50406 whole entry, looked up): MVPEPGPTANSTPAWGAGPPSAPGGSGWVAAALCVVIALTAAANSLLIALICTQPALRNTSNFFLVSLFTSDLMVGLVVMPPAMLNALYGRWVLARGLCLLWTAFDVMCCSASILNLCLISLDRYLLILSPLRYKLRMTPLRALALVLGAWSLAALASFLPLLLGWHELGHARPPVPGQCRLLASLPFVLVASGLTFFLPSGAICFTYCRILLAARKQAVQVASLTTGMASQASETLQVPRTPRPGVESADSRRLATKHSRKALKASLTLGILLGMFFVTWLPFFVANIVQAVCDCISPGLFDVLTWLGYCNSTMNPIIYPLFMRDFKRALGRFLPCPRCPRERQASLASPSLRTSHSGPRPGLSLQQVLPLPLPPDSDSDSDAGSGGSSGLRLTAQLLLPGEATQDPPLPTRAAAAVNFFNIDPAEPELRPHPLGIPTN
# Sequence of human Adrenergic, Beta 1 Receptor (Adrb1), ADRB1 (gene 153) (P08588 whole entry, looked up): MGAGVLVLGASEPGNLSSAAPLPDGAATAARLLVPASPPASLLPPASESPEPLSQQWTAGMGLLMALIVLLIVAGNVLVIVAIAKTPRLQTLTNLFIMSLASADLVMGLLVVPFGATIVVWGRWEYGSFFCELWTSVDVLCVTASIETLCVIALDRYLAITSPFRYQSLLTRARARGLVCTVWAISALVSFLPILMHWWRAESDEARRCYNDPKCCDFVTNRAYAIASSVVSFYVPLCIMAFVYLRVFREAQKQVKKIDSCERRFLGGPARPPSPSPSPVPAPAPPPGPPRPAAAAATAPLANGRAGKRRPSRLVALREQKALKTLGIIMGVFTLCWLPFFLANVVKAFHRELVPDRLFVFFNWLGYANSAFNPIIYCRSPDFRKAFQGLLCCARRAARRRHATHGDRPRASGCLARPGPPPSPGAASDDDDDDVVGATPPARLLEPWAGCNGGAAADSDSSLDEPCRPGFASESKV
smiles,measurement,setting,value
S=C(S)NCCNC(=S)S.[Mn+2].[S-]C([S-])=NCCN=C([S-])[S-].[Zn+2],outcome,[1],inactive
same,AC50,[2],2.48 µM (active) and 5.86 µM (active) and 2.62 µM (active)
same,outcome,[2],inactive
CCNc1nc(N)nc(Cl)n1,outcome,[3],inactive
same,AC50,[4],207 nM (active)
same,AC50,[5],9.05 µM (active)
Oc1ccc(C(c2ccc(O)cc2)C(Cl)(Cl)Cl)cc1,AC50,[3],6.9 µM (active)
same,AC50,[6],0.18 µM (active)
same,outcome,[4],inactive
same,AC50,[2],6.91 µM (active)
same,outcome,[7],inactive
CCOC(=O)C(C)Oc1ccc(Oc2cnc3cc(Cl)ccc3n2)cc1 (centres undefined),outcome,[3],inactive
CCCCOC(=O)[C@@H](C)Oc1ccc(Oc2ccc(C(F)(F)F)cn2)cc1,outcome,[2],inactive
CCCCC(CC)COC(=O)c1ccccc1C(=O)O (centres undefined),outcome,[4],inactive
C[C@]12CC[C@@H]3c4ccc(O)cc4C[C@@H](CCCCCCCCCS(=O)CCCC(F)(F)C(F)(F)F)[C@H]3[C@@H]1CC[C@@H]2O (some centres undefined),outcome,[1],inactive
same,outcome,[3],inactive
CC1(C)C(C=C(Cl)Cl)C1C(=O)OCc1cccc(Oc2ccccc2)c1 (centres undefined),outcome,[2],inactive
N[C@@H](Cc1cc(I)c(Oc2ccc(O)c(I)c2)c(I)c1)C(=O)O,AC50,[6],6.06 µM (active)
same,AC50,[4],554 nM (active)
CCCCCCC(C)OC(=O)COc1nc(F)c(Cl)c(N)c1Cl (centres undefined),outcome,[2],inactive
O=C(c1ccc(O)cc1O)c1ccc(O)cc1O,AC50,[6],4.96 µM (active)
same,AC50,[4],11000 nM (active)
same,outcome,[5],inactive
CC(C)(C)[C@@H](O)[C@@H](Cc1ccc(Cl)cc1)n1cncn1,outcome,[8],inactive
COC(=O)CSc1cc(N=c2sc(=O)n3n2CCCC3)c(F)cc1Cl,outcome,[9],inactive
C=CCOC(Cn1ccnc1)c1ccc(Cl)cc1Cl (centres undefined),AC50,[8],12.2 µM (active)
same,AC50,[9],16.4 µM (active)
CC(C)(c1ccc(O)cc1)c1ccc(O)cc1,outcome,[8],inactive
same,AC50,[4],11.9 µM (active) and 1.83 µM (active)
same,outcome,[2],inactive
same,outcome,[7],inactive
c1ccc2[nH]c(-c3cscn3)nc2c1,AC50,[5],4.91 µM (active)
CCCOC(=O)c1ccc(C(=O)OCCC)nc1,AC50,[5],15.2 µM (active)
CC(C)CCCCCCc1ccc(O)cc1,outcome,[5],inactive
same,AC50,[7],38 µM (active)
CC(=O)S[C@@H]1CC2=CC(=O)CC[C@]2(C)[C@H]2CC[C@@]3(C)[C@@H](CC[C@@]34CCC(=O)O4)[C@H]12,AC50,[8],13.2 µM (active)
CCCCCOC(=O)COc1cc(N2C(=O)C3=C(CCCC3)C2=O)c(F)cc1Cl,outcome,[4],inactive
COC(=O)c1cccc(C)c1S(=O)(=O)NC(=O)Nc1nc(OCC(F)(F)F)nc(N(C)C)n1,AC50,[4],10400 nM (active)
same,AC50,[5],6.04 µM (active)
CCCOC(=O)NCCCN(C)C,outcome,[10],inactive
N#CSCSc1nc2ccccc2s1,outcome,[1],inactive
same,AC50,[10],7.3 µM (active)
same,AC50,[9],4.68 µM (active)
Cc1nn(C)c(Oc2ccccc2)c1C=NOCc1ccc(C(=O)OC(C)(C)C)cc1,AC50,[2],6.64 µM (active)
